According to the supplement of paper PMC13380429:

The molecules below were run on Vero E6 infected with SARS-CoV-2 (assay: inhibition of SARS-CoV-2 cytopathic effect; higher = more antiviral protection, active = above 15). Conditions: 10000 nM; 48 h.
For `S=C(NCc1ccc2c(c1)OCO2)N1CCN(c2ncnc3c2oc2ccccc23)CC1` [amuvatinib], the “inhibition of SARS-CoV-2 cytopathic effect” value (“inhibition” for short) was -1.9% (inactive).
For `CC[N+](CC)(CC)CCC(O)(c1ccccc1)C1CCCCC1` (stereo not given) [tridihexethyl], the “inhibition” value was -1.87% (inactive).
`CC(C)C(N)C(=O)O` (stereo in doubt) [L-valine] was tested, and the “inhibition” value was 1.66% (inactive).
For `CCO[C@@H]1OC(=O)C[C@@H]1NC(=O)[C@@H]1CCCN1C(=O)[C@@H](NC(=O)c1ccc(N)c(Cl)c1)C(C)(C)C`, the “inhibition” value was -2.79% (inactive).
In the case of `CCN(CC)CCOC(=O)C1(c2ccccc2)CCCC1` [caramiphen], the “inhibition” value is reported as -3.45% (inactive).
For `CCCN(CCC)C1Cc2cc(OC)c(OC)cc2C1`, the “inhibition” value was -2.36% (inactive).
`CNc1nc(NCc2ccc(NS(C)(=O)=O)cc2Cl)cc(-c2ccccn2)n1` was tested, and the “inhibition” value was 2.16% (inactive).
For `COc1ccc(CNC(=O)c2sc3nc(C)cc(C)c3c2N)cc1`, the “inhibition” value was 2.28% (inactive).
With `COCCOc1cnc2ccn([C@H](C)c3nnc4c(F)cc(-c5cnn(C)c5)cn34)c(=O)c2c1` the “inhibition” value was -0.37% (inactive).
In the case of `O=C(CN1C2=NCCN2c2ccccc21)c1ccc(-c2ccccc2)cc1`, the “inhibition” value is reported as 14.8% (inactive).
In the case of `C[C@@H](O)[C@H]1C(=O)N2C(C(=O)O)=C(SCCNC=N)C[C@H]12` [imipenem], the “inhibition” value is reported as 4.17% (inactive).
In the case of `O=c1[nH]c2ccccc2n1C1CCN(CCOc2ccccc2)CC1` [oxiperomide], the “inhibition” value is reported as 2.21% (inactive).
`Cc1cccc(NC(=O)CN2CCC(c3ccccn3)CC2)c1` was tested, and the “inhibition” value was 3.09% (inactive).
`O=C(O)C(=O)O.[NH-][C@@H]1CCCC[C@H]1[NH-].[Pt+2]` [oxaliplatin] was tested, and the “inhibition” value was 1% (inactive).
With `O=C1C=CC[C@@H]2[C@H]3CCCN4CCC[C@@H](CN12)[C@@H]34` [sophocarpine] the “inhibition” value was -13.3% (inactive).
`COC(=O)[C@H]1[C@H]2C[C@@H]3c4[nH]c5cc(OC)ccc5c4CCN3C[C@H]2C[C@@H](OC(=O)c2cc(OC)c(OC)c(OC)c2)[C@@H]1OC` [reserpine] was tested, and the “inhibition” value was 7.95% (inactive).
In the case of `CC(C)[C@H]1c2ccc(F)cc2CC[C@@]1(CCN(C)CCCc1nc2ccccc2[nH]1)OC(=O)C1CC1`, the “inhibition” value is reported as -19.3% (inactive).
With `CC(C)(C)NC(=O)[C@@H]1CN(Cc2cccnc2)CCN1C[C@@H](O)C[C@@H](Cc1ccccc1)C(=O)N[C@H]1c2ccccc2C[C@H]1O` [indinavir] the “inhibition” value was -10.5% (inactive).
In the case of `C[C@H](CCC(=O)NCCS(=O)(=O)O)[C@H]1CC[C@H]2[C@@H]3[C@@H](O)C[C@@H]4C[C@H](O)CC[C@]4(C)[C@H]3CC[C@]12C` [ursodeoxycholyltaurine], the “inhibition” value is reported as -4.25% (inactive).
For `Cc1[nH]c(=O)c(C#N)cc1-c1ccc2nccn2c1` [olprinone], the “inhibition” value was -0.84% (inactive).
In the case of `CCCCN(CCCC)CCCOC(=O)c1ccc(N)cc1` [butacaine], the “inhibition” value is reported as -2.04% (inactive).
For `CSc1ccccc1OCC(O)CNC(C)C` (stereo not given) [tiprenolol], the “inhibition” value was 3.9% (inactive).
For `C/C(O)=C(\C#N)C(=O)Nc1ccc(C(F)(F)F)cc1` [teriflunomide], the “inhibition” value was 1.1% (inactive).
In the case of `O=C1c2ccccc2C(=O)C1c1ccc(Cl)cc1` [chlorindione], the “inhibition” value is reported as 0.34% (inactive).
For `O=C(O)Cc1ccc(OCCNC[C@H](O)c2ccccc2)cc1`, the “inhibition” value was 1.01% (inactive).
In the case of `c1ccc(CCCN2CCN(CCOC(c3ccccc3)c3ccccc3)CC2)cc1`, the “inhibition” value is reported as -1.85% (inactive).
In the case of `O=C(Nc1ccc(Cl)cc1)Nc1ccc(Cl)c(Cl)c1` [triclocarban], the “inhibition” value is reported as -0.6% (inactive).
`COc1ccc(Cl)c(Nc2ncnc3cc(OCC4CCN(C)CC4)c(OC)cc23)c1` was tested, and the “inhibition” value was -13.8% (inactive).
In the case of `CC(C)(C)NCC(O)COc1ccc(NC(=O)NC2CCCCC2)cc1` (stereo not given) [talinolol], the “inhibition” value is reported as 0.7% (inactive).
`NC(=O)c1ncn([C@@H]2O[C@H](CO)[C@@H](O)[C@H]2O)c1O` [mizoribine] was tested, and the “inhibition” value was -1.77% (inactive).
`Cc1nc(NC(=O)N2CCC[C@H]2C(N)=O)sc1-c1ccnc(C(C)(C)C(F)(F)F)c1` [alpelisib] was tested, and the “inhibition” value was 0.02% (inactive).
`NC[C@H]1CC[C@H](C(=O)O)CC1` [tranexamic-acid] was tested, and the “inhibition” value was -0.32% (inactive).
For `Cc1ccc(N(CC2=NCCN2)c2cccc(O)c2)cc1` [phentolamine], the “inhibition” value was -4.23% (inactive).
`O=C(O)c1cc(=O)c2c(OCC(O)COc3cccc4oc(C(=O)O)cc(=O)c34)cccc2o1` [cromoglicic-acid] was tested, and the “inhibition” value was -0.11% (inactive).
In the case of `CC(O)Cn1cnc2c1c(=O)n(C)c(=O)n2C` (stereo not given) [Proxyphylline], the “inhibition” value is reported as 0.19% (inactive).
For `COc1cc(Cc2cnc(N)nc2N)cc(OC)c1OC` [trimethoprim], the “inhibition” value was 2.04% (inactive).
With `Cc1cc(C)cc(NC(=O)Cc2ccc(OC(C)(C)C(=O)O)cc2)c1` [efaproxiral] the “inhibition” value was -1.51% (inactive).
With `COc1ccc(OC)c(C(O)C(C)N)c1` (stereo not given) [methoxamine] the “inhibition” value was 0.66% (inactive).
In the case of `O=c1cc(-c2cccc3c2Sc2ccccc2S3)oc(N2CCOCC2)c1`, the “inhibition” value is reported as -1.33% (inactive).
For `NCC[C@H](O)C(=O)N[C@@H]1C[C@H](N)[C@@H](O[C@H]2O[C@H](CN)[C@@H](O)[C@H](O)[C@H]2O)[C@H](O)[C@H]1O[C@H]1O[C@H](CO)[C@@H](O)[C@H](N)[C@H]1O` [amikacin], the “inhibition” value was -0.28% (inactive).
